Where “and” joins values, the source holds several entries; their conditions need not be identical. Identical values can stand only once. Results filed as inconclusive are left out. Calls of active or inactive are those of the source. Unless noted, calls come from the whole dose curve; as a rule, active = well fitted curve in the direction sought with a large enough effect; inconclusive = small, poorly fitted or top-dose-only effect, or another doubt; inactive = no such curve, though single readings can be large; an effect the other way counts as inactive or inconclusive.
Key:
[1] = qHTS drug screen for cell cycle checkpoint inhibitors in PARPi-resistant BRCA-mutant ovarian cancer cell lines. (AID 1963452; calls by dose curve; note: potency is the fitted concentration of half-maximal effect); conditions: PEO1/OlaR viability, CellTiter-Glo luminescence, 96 h; for Z-AUC: stronger effect = lower value
In short: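 PEO1, PEO4 and PEO1/OlaR ovarian cancer cells, 600 per well, exposed 96 h at 37C to a dilution series. Viability read by CellTiter-Glo luminescence, normalized to DMSO and empty wells; activity summarized as Z-AUC.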

[2] = biological target: Nuclear receptor subfamily 1 group I member 2 (Homo sapiens) (UniProt O75469); assay: Dual reporter qHTS for antagonist of Pregnane X Receptor (hPXR) against the NCATS DSHEA and TCM libraries: Luminescence Readout (AID 1920060); conditions: hPXR dual reporter cells, luciferase luminescence, antagonist mode; series mostly up to 40 µM;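 note: HepG2 cells carrying hPXR luciferase reporter stimulated with rifampicin at 2 µM; 0% is about no effect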
Sequence of Nuclear receptor subfamily 1 group I member 2 (Homo sapiens) (O75469 whole entry, looked up): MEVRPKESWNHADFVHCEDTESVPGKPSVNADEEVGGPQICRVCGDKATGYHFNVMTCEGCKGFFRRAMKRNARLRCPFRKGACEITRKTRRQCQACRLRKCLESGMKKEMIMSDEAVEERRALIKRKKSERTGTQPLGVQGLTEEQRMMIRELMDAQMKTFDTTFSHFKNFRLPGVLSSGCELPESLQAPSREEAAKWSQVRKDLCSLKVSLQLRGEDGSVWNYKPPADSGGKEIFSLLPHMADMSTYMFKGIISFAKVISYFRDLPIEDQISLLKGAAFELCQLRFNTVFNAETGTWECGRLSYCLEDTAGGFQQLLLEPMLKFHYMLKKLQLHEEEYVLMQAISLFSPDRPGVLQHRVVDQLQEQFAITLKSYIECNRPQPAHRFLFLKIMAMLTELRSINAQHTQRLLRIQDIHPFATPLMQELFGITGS
In short: (§1)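 Antagonist mode: rifampicin 2 uM final co-added with compounds to hPXR-LucHepG2 cells for 24 h at 37C. Viability by CellTiter-Fluor, Ex/Em 405/540 nm, 1 h; reporter by ONE-Glo luminescence.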

[3] = Dual reporter qHTS for antagonist of Pregnane X Receptor (hPXR) against the NCATS DSHEA and TCM libraries: Fluorescence Readout (AID 1920061); conditions: PXR dual reporter cells, antagonist mode; series mostly up to 40 µM; note: 0% is about no effect
In short: as §1

[4] = qHTS profiling for inhibitors of Plasmodium falciparum proliferation (AID 504749); note: nearly all actives have a fitted effect of over 60% in size; note: potency is the fitted concentration of half-maximal effect;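 for activity, negative = inhibition: 0% = DMSO vehicle and full inhibition = artemisinin control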; conditions: P. falciparum in erythrocytes, SYBR Green DNA, 72 h, at 28.7 µM (top of the series)
In short: (§2)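 Fluorescence of SYBR Green-bound parasite DNA, read at 485/535 nm, served as the growth measure. Infected erythrocytes were cultured with compound 72 h; artemisinin (0.29 uM) and DMSO wells defined the normalization range.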

[5] = test system: 3D7; assay: as above; conditions: P. falciparum in erythrocytes, SYBR Green DNA, 72 h; series mostly up to 28.7 µM
In short: as §2

[6] = test system: 7G8; assay: as above; conditions: P. falciparum in erythrocytes, SYBR Green DNA, 72 h; series mostly up to 28.7 µM
In short: as §2

[7] = test system: AA1029; assay: as above; conditions: P. falciparum in erythrocytes, SYBR Green DNA, 72 h; series mostly up to 28.7 µM
In short: as §2

[8] = test system: AS120; assay: as above; conditions: P. falciparum in erythrocytes, SYBR Green DNA, 72 h; series mostly up to 28.7 µM
In short: as §2

[9] = test system: ATS189; assay: as above; conditions: P. falciparum in erythrocytes, SYBR Green DNA, 72 h; series mostly up to 28.7 µM
In short: as §2

[10] = test system: ATS95; assay: as above; conditions: P. falciparum in erythrocytes, SYBR Green DNA, 72 h; series mostly up to 28.7 µM
In short: as §2

[11] = test system: C2A; assay: as above; conditions: P. falciparum in erythrocytes, SYBR Green DNA, 72 h; series mostly up to 28.7 µM
In short: as §2

[12] = test system: CP185; assay: as above; conditions: P. falciparum in erythrocytes, SYBR Green DNA, 72 h; series mostly up to 28.7 µM
In short: as §2

[13] = test system: CP191; assay: as above; conditions: P. falciparum in erythrocytes, SYBR Green DNA, 72 h; series mostly up to 28.7 µM
In short: as §2

[14] = test system: CP192; assay: as above; conditions: P. falciparum in erythrocytes, SYBR Green DNA, 72 h; series mostly up to 28.7 µM
In short: as §2

[15] = test system: CP194; assay: as above; conditions: P. falciparum in erythrocytes, SYBR Green DNA, 72 h; series mostly up to 28.7 µM
In short: as §2

[16] = test system: CP201; assay: as above; conditions: P. falciparum in erythrocytes, SYBR Green DNA, 72 h; series mostly up to 28.7 µM
In short: as §2

[17] = test system: CP203; assay: as above; conditions: P. falciparum in erythrocytes, SYBR Green DNA, 72 h; series mostly up to 28.7 µM
In short: as §2

[18] = test system: CP211; assay: as above; conditions: P. falciparum in erythrocytes, SYBR Green DNA, 72 h; series mostly up to 28.7 µM
In short: as §2

[19] = test system: CP215; assay: as above; conditions: P. falciparum in erythrocytes, SYBR Green DNA, 72 h; series mostly up to 28.7 µM
In short: as §2

[20] = test system: CP217; assay: as above; conditions: P. falciparum in erythrocytes, SYBR Green DNA, 72 h; series mostly up to 28.7 µM
In short: as §2

[21] = measured here: PEO1 parental Z-AUC

COc1cc(N2CCC(N(C)C)CC2)ccc1Nc1ncc(Cl)c(Nc2ccccc2P(C)(C)=O)n1
active: Potency [1] 0.436 µM
-1.75: Z-AUC [1, 21]
-1.64: Z-AUC ([1]; measured here: PEO4 Z-AUC)

O=C(NCC(=O)N1CC[C@H](NC2CCC(O)(c3ccc(-c4ncccn4)cn3)CC2)C1)c1cccc(C(F)(F)F)c1 (stereo partly drawn)
inactive: Z-AUC [1] -0.56
-0.577: Z-AUC [1, 21]
-0.816: Z-AUC ([1]; measured here: PEO4 Z-AUC)

CCCCCCCC(=O)O
inactive: outcome [2] | outcome [3] | activity, negative = inhibition ([4]; parasite line A) 5.42% | activity, negative = inhibition ([4]; parasite line B) 9% | Potency [5] | Potency [6] | Potency [7] | Potency [8] | Potency [9] | Potency [10] | Potency [11] | Potency [12] | Potency [13] | Potency [14] | Potency [15] | Potency [16] | Potency [17] | Potency [18] | Potency [19] | Potency [20]

CN(C)C/C=C/C(=O)Nc1ccc(C(=O)Nc2cccc(Nc3ncc(Cl)c(-c4c[nH]c5ccccc45)n3)c2)cc1
-2.66: Z-AUC ([1]; measured here: PEO4 Z-AUC)
inactive: Z-AUC [1] -2.19
-3.23: Z-AUC [1, 21]

Cc1c(C)c2c(c(C)c1O)CC[C@@](C)(CCC[C@H](C)CCC[C@H](C)CCCC(C)C)O2
inactive: outcome [2] | outcome [3] | activity, negative = inhibition ([4]; parasite line A) -10.2% | activity, negative = inhibition ([4]; parasite line B) -2.69% | Potency [5] | Potency [6] | Potency [7] | Potency [8] | Potency [9] | Potency [10] | Potency [11] | Potency [12] | Potency [13] | Potency [14] | Potency [15] | Potency [16] | Potency [17] | Potency [18] | Potency [19] | Potency [20]

O=C(c1ccc(NS(=O)(=O)c2cccc3cccnc23)cc1)N1CCN(CC2CC2)CC1
-0.11: Z-AUC ([1]; measured here: PEO4 Z-AUC)
-0.299: Z-AUC [1, 21]
inactive: Z-AUC [1] -0.157

CN1C(=O)N[C@@H](Cc2c[nH]c3c(Cl)cccc23)C1=O
inactive: Z-AUC [1] -0.9
-0.721: Z-AUC ([1]; measured here: PEO4 Z-AUC)
-0.75: Z-AUC [1, 21]

CC1=C(/C=C/C(C)=C/C=C/C(C)=C/C=C/C=C(C)/C=C/C=C(C)/C=C/C2=C(C)CCCC2(C)C)C(C)(C)CCC1
inactive: outcome [2] | outcome [3] | Z-AUC [1] 1.77 | activity, negative = inhibition ([4]; parasite line A) 0.195% | activity, negative = inhibition ([4]; parasite line B) -0.801% | Potency [5] | Potency [6] | Potency [7] | Potency [8] | Potency [9] | Potency [10] | Potency [11] | Potency [12] | Potency [13] | Potency [14] | Potency [15] | Potency [16] | Potency [17] | Potency [18] | Potency [19] | Potency [20]
1.11: Z-AUC [1, 21]
0.804: Z-AUC ([1]; measured here: PEO4 Z-AUC)

NS(=O)(=O)OC[C@@H]1C[C@@H](n2ccc3c(N[C@H]4CCc5ccccc54)ncnc32)C[C@@H]1O
active: Potency [1] 0.347 µM
-1.6: Z-AUC [1, 21]
-1.88: Z-AUC ([1]; measured here: PEO4 Z-AUC)

CC1=C(/C=C/C(C)=C/C=C/C(C)=C/CO)C(C)(C)CCC1
active: Potency [6] 10 µM | Potency [20] 10 µM
inactive: outcome [2] | outcome [3] | Potency [14] | Potency [15] | Potency [16] | Potency [18]

CCOC(=O)c1ccnc(CNCC(=O)N(CC)CCN(C)C)c1
0.751: Z-AUC [1, 21]
0.779: Z-AUC ([1]; measured here: PEO4 Z-AUC)
inactive: Z-AUC [1] 1.38

Oc1cc(O)c2c(c1)OC(c1ccc(O)c(O)c1)C(O)C2 (stereo not drawn)
inactive: outcome [3] | activity, negative = inhibition ([4]; parasite line A) -12.6% | activity, negative = inhibition ([4]; parasite line B) -13.8% | Potency [5] | Potency [6] | Potency [7] | Potency [8] | Potency [9] | Potency [10] | Potency [11] | Potency [12] | Potency [13] | Potency [14] | Potency [15] | Potency [16] | Potency [17] | Potency [18] | Potency [19] | Potency [20]

C[C@H]1[C@H](C)CC[C@]2(C(=O)O)CC[C@]3(C)C(=CC[C@@H]4[C@@]5(C)C[C@@H](O)[C@H](O)[C@@](C)(CO)[C@@H]5CC[C@]43C)[C@H]12
inactive: outcome [2] | outcome [3] | Z-AUC [1] 1.03
0.842: Z-AUC ([1]; measured here: PEO4 Z-AUC)
0.608: Z-AUC [1, 21]

CCS(=O)(=O)N1CCC([C@@H](C)n2c(C)c(C(=O)NCc3c(OC)cc(C)[nH]c3=O)c3ccccc32)CC1
0.682: Z-AUC [1, 21]
inactive: Z-AUC [1] -0.188
-0.124: Z-AUC ([1]; measured here: PEO4 Z-AUC)

Cc1cc(Nc2ncc(Cl)c(Nc3ccccc3S(=O)(=O)C(C)C)n2)c(OC(C)C)cc1C1CCNCC1
-0.797: Z-AUC [1, 21]
inactive: Z-AUC [1] -1.77
-0.548: Z-AUC ([1]; measured here: PEO4 Z-AUC)

Cc1nnc(C(C)C)n1C1CC2CCC(C1)N2CC[C@H](NC(=O)C1CCC(F)(F)CC1)c1ccccc1 (stereo partly drawn)
1.65 and 0.521: Z-AUC [1, 21]
inactive: Z-AUC [1] 1.09 and 0.404
1.24 and 0.375: Z-AUC ([1]; measured here: PEO4 Z-AUC)

Cc1nn(C)c2c1C(c1ccc(C(F)(F)F)cc1)C(C#N)=C(N)O2 (stereo not drawn)
1.31: Z-AUC [1, 21]
inactive: Z-AUC [1] 0.183
1.26: Z-AUC ([1]; measured here: PEO4 Z-AUC)

C[C@H](CCC(=O)O)[C@H]1CC[C@H]2[C@@H]3[C@H](O)C[C@@H]4C[C@H](O)CC[C@]4(C)[C@H]3CC[C@]12C
0.917: Z-AUC ([1]; measured here: PEO4 Z-AUC)
0.809: Z-AUC [1, 21]
inactive: Z-AUC [1] 1.79

CN1CC[C@@H](NC(=O)Nc2ccc(C#N)cc2)C[C@@H]1c1nc2ccccc2[nH]1
-1.25: Z-AUC ([1]; measured here: PEO4 Z-AUC)
inactive: Z-AUC [1] -0.312
0.0879: Z-AUC [1, 21]

CC1=CCC(C(C)(C)O)CC1 (stereo not drawn)
inactive: outcome [2] | outcome [3] | activity, negative = inhibition ([4]; parasite line A) 7.42% | activity, negative = inhibition ([4]; parasite line B) 12.4% | Potency [5] | Potency [6] | Potency [7] | Potency [8] | Potency [9] | Potency [10] | Potency [11] | Potency [12] | Potency [13] | Potency [14] | Potency [15] | Potency [16] | Potency [18] | Potency [19] | Potency [20]
